Source: PubChem (National Center for Advancing Translational Sciences (NCATS))
CtBP-E1A blk: qHTS Assay for Inhibitors of the CtBP/E1A Interaction | activity change, % (no concentration beside the values) | AlphaScreen GST-E1A/His-CtBP binding, 1536-well; stronger effect = lower value | 0.49% of 340,000 active | CtBP / adenovirus E1A interaction (AlphaScreen) | AID 651724, 2012; in the data active means activity change below about -65%; inconclusive means mostly about -30% to -63%
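Homogeneous bead-based format: GST-tagged E1A captured on glutathione donor beads, His-tagged CtBP on nickel acceptor beads; compounds precede bead addition by 2 h at 37 °C.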
DT40 TDP1 CPT: qHTS for Inhibitors of human tyrosyl-DNA phosphodiesterase 1 (TDP1): qHTS in cells in presence of CPT; 12% of 420,000 active; Potency, µM (series often up to 46.2 µM), for the others: at the highest dose activity change, negative = growth inhibition, usual class: inhibitors; chicken DT40 Tdp1-/-;hTDP1 cells + 20 nM CPT, ATP luminescence, 48 h; further: potency means the concentration at half of the fitted maximal effect; nearly all actives have a fitted effect of over 55% in size
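Chicken DT40 Tdp1-/- cells stably complemented with human TDP1 were seeded at 400 cells/well in medium containing 20 nM camptothecin, exposed to pin-transferred compounds, and grown at 37 °C for at least 48 hr. Viability was read as ATP luminescence.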
IL-1B inflam inh: qHTS for Inhibitors of Inflammasome Signaling: IL-1-beta AlphaLISA Primary Screen | THP-1 LPS/ATP IL-1B secretion, AlphaLISA, 16 h; stronger effect = lower value | activity change, % at 57.5 µM | 4.7% of 360,000 active | AID 743279, 2014; in the data active means activity change below about -50%; inconclusive means mostly about -30% to -49%
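Secreted IL-1B measured by AlphaLISA bead assay after 16 h compound exposure of THP-1 cells; compounds (final up to 57.5 uM) added 1 h before LPS (250 ng/mL) and ATP (1.25 mM) stimulation; lower signal means less secretion.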
Six1-Eya2 inh: qHTS Assay for Inhibitors of the Six1/Eya2 Interaction | 0.56% of 360,000 active | activity change, % (test concentration not listed) | AlphaScreen GST-Six1/His-Eya2 binding, biochemical; stronger effect = lower value | Homeobox protein SIX1 (Homo sapiens) + Protein phosphatase EYA2 (Homo sapiens), … | AID 651725, 2012; in the data active means activity change below about -65%; inconclusive means mostly about -30% to -63%
Target sequence (O00167 whole entry, looked up): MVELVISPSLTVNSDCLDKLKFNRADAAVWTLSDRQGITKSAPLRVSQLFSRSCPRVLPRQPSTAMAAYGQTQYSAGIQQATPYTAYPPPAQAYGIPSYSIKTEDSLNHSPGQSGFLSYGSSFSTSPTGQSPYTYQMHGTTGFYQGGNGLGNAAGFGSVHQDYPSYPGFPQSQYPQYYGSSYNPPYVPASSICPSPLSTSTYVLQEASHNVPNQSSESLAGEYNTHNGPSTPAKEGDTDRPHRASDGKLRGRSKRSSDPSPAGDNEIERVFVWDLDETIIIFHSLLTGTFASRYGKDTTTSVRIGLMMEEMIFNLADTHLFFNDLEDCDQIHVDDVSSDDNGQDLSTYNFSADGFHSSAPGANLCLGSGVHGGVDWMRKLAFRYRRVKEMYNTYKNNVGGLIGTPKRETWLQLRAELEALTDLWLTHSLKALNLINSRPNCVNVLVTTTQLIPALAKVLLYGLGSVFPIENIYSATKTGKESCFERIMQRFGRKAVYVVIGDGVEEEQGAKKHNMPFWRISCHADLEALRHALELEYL
Target sequence (Q15475 whole entry, looked up): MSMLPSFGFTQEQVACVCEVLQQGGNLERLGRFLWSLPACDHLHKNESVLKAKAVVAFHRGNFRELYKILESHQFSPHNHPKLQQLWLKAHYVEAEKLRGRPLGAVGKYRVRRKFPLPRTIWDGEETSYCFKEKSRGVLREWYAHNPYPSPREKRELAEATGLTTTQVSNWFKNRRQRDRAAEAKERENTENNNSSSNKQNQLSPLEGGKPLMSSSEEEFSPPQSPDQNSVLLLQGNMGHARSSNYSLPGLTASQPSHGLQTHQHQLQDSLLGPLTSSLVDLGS
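Compounds are tested against tagged Six1 and Eya2 proteins bridged by glutathione donor and nickel acceptor beads; after a one-hour incubation at 37 °C without light, AlphaScreen emission is recorded.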
TDP1 inh: qHTS Assay for Inhibitors of Tyrosyl-DNA Phosphodiesterase (TDP1); Tyrosyl-DNA phosphodiesterase 1 (Homo sapiens), Q9NUW8; recombinant TDP1, AlphaScreen DNA substrate cleavage; Potency, µM (highest dose often 130 µM), without a hit: at the top dose activity change, negative = inhibition, hits mostly inhibitors; 0.28% of 350,000 active; further: potency means the concentration at half of the fitted maximal effect; nearly all actives have a fitted effect of over 40% in size
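Tdp1 1 nM final; 15 min RT w/ cpd; substrate 15 nM, 5 min; beads 10 ug/ml, 10 min; AlphaScreen read. Neg ctrl: no enzyme.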
DT40 TDP1 no CPT: qHTS for Inhibitors of human tyrosyl-DNA phosphodiesterase 1 (TDP1): qHTS in cells in absence of CPT; DT40 Tdp1-/- hTDP1 cells, no CPT, ATP luminescence, 48 h; Potency, µM (highest dose often 46.2 µM), inactives show top-dose activity change, negative = growth inhibition, actives largely listed as inhibitors; 15% of 420,000 active; AID 686978, 2013; further: potency means the concentration at half of the fitted maximal effect; nearly all actives have a fitted effect of over 55% in size
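Camptothecin absent (DMSO only). Human TDP1-complemented DT40 knockout cells, 400 cells/well, 37 °C for minimum 48 hr; ATP measured via CellTiter-Glo, 30 min dark incubation, luminescence.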
Numbers without * were called inactive; ? = inconclusive; · = no result given; [ ] = dose if it differs, or a comment. Only some compounds are listed: those with a hit (about 18% of all), similar ones and a draw of the others. Unless noted, the call rests on the fitted dose curve; in most records, active means well fitted curve in the direction sought with a large enough effect; inconclusive means small, poorly fitted or top-dose-only effect, or another doubt; inactive means no such curve, though single readings can be large; an effect the other way counts as inactive or inconclusive. On the % scale 0 is the no-effect control and ±100 the full control effect.

SMILES	CtBP-E1A blk	DT40 TDP1 CPT	IL-1B inflam inh	Six1-Eya2 inh	TDP1 inh	DT40 TDP1 no CPT
C#C[C@]1(O)CC[C@H]2[C@H]3CCc4cc(O)ccc4[C@@H]3CC[C@@]21C	·	·	·	·	13%	·
COc1ccc(-n2ncc3c(N4CCN(c5cccc(C)c5)C(C)C4)ncnc32)cc1 (stereo not drawn)	·	2.9µM*	·	·	5%	10µM*
S=C(Nc1ccccc1)Nc1ccc(Cl)cc1Cl	-1	18µM*	-1	4	-3%	?
CCN(CC)C(=O)Cn1c(=O)n(-c2ccccc2)c(=O)c2sccc21	·	-3%	0	-2	0%	-7%
COc1ccc(C2=NS(=O)(=O)N(C)C(C(=O)NC3CCCC3)=C2)cc1OC	9	?	-23	0	·	?
CCc1ccc(CNC(=O)C2CCN(c3nnc(-n4c(C)ccc4C)s3)CC2)cc1	·	?	·	·	8%	8.2µM*
CCc1ccc(NC(=O)C2=CC(c3ccc(OC)cc3)=NS(=O)(=O)N2C)cc1	-11	?	-10	-27	·	?
Cc1cc(NC(=O)Nc2ccc3c(ccn3C)c2)sn1	-14	?	-100*	-15	12%[56.1 µM]	?
CN(Cc1ccccc1)C(=O)c1ccccc1C(=O)OCC(=O)N(Cc1ccccc1)C(C)(C)C	-2	23µM*	-50*	-7	0%	15µM*
S=C(NC1CCCC1)NC1CC1	3	1%	-4	1	0%	-9%
COc1ccc(S(=O)(=O)NCC(c2ccco2)N2CCc3ccccc32)cc1 (stereo not drawn)	-12	?	-16	-21	·	15µM*
Cc1ccc2nc(CSc3nc(C)ccc3C#N)[nH]c2c1	-20	18µM*	?	-21	6%	32µM*
CC(=O)c1cc(-c2ccc(F)cc2)n(CCC(=O)Nc2nc3c(C)cccc3s2)c1C	·	?	·	·	-2%	13µM*
Cn1ncc(C#N)c1NC(=O)C1CC(c2ccc(Cl)c(Cl)c2)=NO1 (stereo not drawn)	0	-32%	36	-2	2%	-23%
O=C(N/N=C/c1cccs1)c1c[nH]c2ccccc12	-7	?	-10	-5	5%	12µM*
O=C(c1cccs1)N1C[C@@H](n2cc(-c3ccc(F)cc3)nn2)[C@H](O)C[C@@H]1c1ccccc1	4	15µM*	-19	-6	·	21µM*
Cc1ccc(S(=O)(=O)Nc2cccc(-c3cn4cccc(C)c4n3)c2)cc1	·	?	·	·	4%	?
Cc1oc(-c2cccc(Cl)c2)nc1CN1CCC(C(=O)NCc2ccc(F)cc2)CC1	·	?	·	·	0%	15µM*
C(=NN1CCCCCC1)c1cccc2ccccc12	-21	-2%	-19	-20	·	?
COc1ccc(F)cc1-c1cc(C(=O)NCc2ccc(F)cc2)[nH]n1	2	?	-3	-8	·	-27%
COc1ccc(N(C(=O)Cn2cnc3ccccc32)C(C(=O)NC2CCCCC2)c2ccccc2)cc1 (stereo not drawn)	2	15µM*	-75*	-8	0%	?
COc1ccc(-c2nc(CS(=O)(=O)CC(=O)NCc3ccc4c(c3)OCO4)c(C)o2)cc1	1	2%	8	1	1%	21%
O=C1CCc2cc(S(=O)(=O)Nc3ccc(-c4ccccc4)cc3)ccc2N1	·	·	·	·	3%	·
C/C(=N\N1C(=O)c2ccccc2NC1c1ccccc1)c1ccccc1O (stereo not drawn)	·	4.6µM*	7	-4	5%	7.3µM*
COC(=O)c1ccc(C(=O)N(Cc2ccccc2)c2ccccc2)cc1	-3	?	11	1	-8%	?
SMILES	CtBP-E1A blk	DT40 TDP1 CPT	IL-1B inflam inh	Six1-Eya2 inh	TDP1 inh	DT40 TDP1 no CPT
Cn1c(=O)c(C(=O)CN2CCc3ccccc32)c(N)n(Cc2ccccc2)c1=O	1	13µM*	32	1	0%	18µM*
CC(C(=O)NCC1CCCO1)c1ccc([N+](=O)[O-])cc1 (stereo not drawn)	0	13%	-14	2	-2%	-2%
CCCCCCCCN1C(=O)[C@H](CC(=O)NCc2cccc(C(F)(F)F)c2)C[C@@]2(C(=O)OC)CC(C)(C)CC=C12	4	12µM*	-22	2	·	10µM*
CCNC(=O)c1c2c(nc3ccccc13)C(=O)N(C1CCCCC1)C2	·	-19%	·	·	11%	-19%
COc1cc(C)c(C(=O)CSc2nnc(CNC(=O)c3ccco3)n2C)cc1C	-2	-2%	-7	5	-5%	-18%
CCOC(=O)c1cc2c(ccn2C)n1CC(=O)N1CCN(c2ccc(F)cc2)CC1	-17	1%	-2	-14	4%	-10%
O=C1CCN(S(=O)(=O)c2ccccc2)CCN1CCOCc1ccc(C(F)(F)F)cc1	-7	?	35	15	·	13µM*
Cc1ccc2c(c1)N(S(=O)(=O)c1ccc(CN3C(=O)c4cccnc4C3=O)cc1)CCO2	1	-4%	18	1	3%	30%
Cn1c(CN2CCN(C(=O)c3ccco3)CC2)nc2cc([N+](=O)[O-])ccc21	-3	-15%	2	-6	2%	-27%
CCOC(=O)c1ccc(-c2c(C)cc3oc(=O)cc(-c4ccccc4)c3c2C)cc1	1	?	16	0	2%[56.1 µM]	?
CC1CCCC(NC(=O)CN2CCN(S(=O)(=O)c3ccc(Br)s3)CC2)C1C (stereo not drawn)	-1	?	?	-1	-2%	18µM*
CC1=C(C(=O)N(C(C)C)C(C)C)CC(CC(=O)NCc2ccco2)C(=O)N1Cc1ccc(C(C)(C)C)cc1 (stereo not drawn)	0	21µM*	-23	-9	·	16µM*
